Only some compounds are listed: those with a hit (about 3.4% of all), similar ones and a draw of the others.
TEAD-YAP inh = TEAD-YAP interaction inhibition. inhibition, % at 9.12 µM. hit rate 1.4% among 640,000. AID 1259422. HEK-TIYL cells, TEAD-Gal4/YAP UAS-luciferase luminescence; in the data active = inhibition above about 32%;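 also: 0% = median of test compound wells and 100% = reference inhibitor wells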
MITF primary = inhibitors of human MITF. AID 1259374. AlphaScreen MITF homodimerization, bead proximity signal. hit rate 0.91% among 650,000. inhibition, % at 2.6 µM; in the data active = inhibition above about 50%;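 also: 0% = vehicle wells with protein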
FBW7 activator = activators of human E3 ligase FBW7; Q969H0; AlphaScreen FBW7–phospho-cyclin E peptide binding, activator screen; normalized activity (activation), % at 26.1 µM; hit rate 0.13% among 650,000; AID 1259310; in the data active = normalized activity above about 1.9%;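 also: purified mutant Fbw7 with reduced substrate affinity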
Target sequence (Q969H0 whole entry, looked up): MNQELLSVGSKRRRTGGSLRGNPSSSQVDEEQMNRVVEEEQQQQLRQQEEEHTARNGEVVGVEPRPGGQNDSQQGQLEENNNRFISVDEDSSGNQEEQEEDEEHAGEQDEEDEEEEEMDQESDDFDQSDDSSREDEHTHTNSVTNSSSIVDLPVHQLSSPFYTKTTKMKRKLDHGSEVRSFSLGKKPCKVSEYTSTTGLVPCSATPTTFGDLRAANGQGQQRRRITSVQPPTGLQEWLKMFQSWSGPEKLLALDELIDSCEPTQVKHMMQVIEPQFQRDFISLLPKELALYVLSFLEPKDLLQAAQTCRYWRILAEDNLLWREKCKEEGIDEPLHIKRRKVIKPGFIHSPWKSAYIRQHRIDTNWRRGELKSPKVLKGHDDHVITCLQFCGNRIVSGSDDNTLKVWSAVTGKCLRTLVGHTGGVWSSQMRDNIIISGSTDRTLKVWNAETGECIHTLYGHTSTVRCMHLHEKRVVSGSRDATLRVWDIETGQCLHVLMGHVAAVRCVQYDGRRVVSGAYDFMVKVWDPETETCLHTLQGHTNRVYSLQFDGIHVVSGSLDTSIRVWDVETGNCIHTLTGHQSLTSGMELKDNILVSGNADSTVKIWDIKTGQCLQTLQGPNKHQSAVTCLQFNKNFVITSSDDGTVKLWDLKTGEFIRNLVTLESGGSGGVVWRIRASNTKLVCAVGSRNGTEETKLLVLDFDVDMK
GPR151 activ = human GPR151 activation; Q8TDV0; PathHunter beta-arrestin GPR151 cells, luminescence; activation, % at 11.2 µM; hit rate 1% among 650,000; AID 1508602; in the data active = activation above about 4.9%;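 also: 0% = median of compound wells and 100% = cells with positive control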
MITF inh conf = confirmation of human MITF inhibitors | shares compounds with MITF primary | AlphaScreen MITF homodimerization, biotin/His-MITF beads | inhibition, % at 2.6 µM | hit rate 16% among 4,700;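 active = inhibition above a cutoff derived from the DMSO control wells, cut at about 28% in these data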;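 also: 0% = MITF dimer wells with DMSO only; inhibitors lower the bead chemiluminescence by keeping MITF from dimerizing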
AS interf DR = AlphaScreen optical interference, dose response counter-screen; shares compounds with MITF primary; AlphaScreen optical interference counterscreen, cell-free; IC50, µM; hit rate 6% among 480; AID 1259373; call rule not given here
AS interf ctr = AlphaScreen optical interference, counter-screen. shares compounds with MITF primary. LysRS AlphaScreen counterscreen, signal interference, triplicate. inhibition, % at 2.6 µM. hit rate 7.6% among 4,700;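 active = inhibition above a cutoff derived from the DMSO control wells, cut at about 30% in these data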
Numbers without * were called inactive.

How did Cc1ccc(-n2c(O)c(/C=N/c3ccccn3)c(=O)[nH]c2=O)cc1 do in these assays?
TEAD-YAP inh: 0; MITF primary: 2; FBW7 activator: 0; GPR151 activ: 0

Results for CCOC(=O)c1sc(NC(=O)CSc2nnc(CNC(=O)Cc3ccccc3)n2-c2ccccc2OC)c(C(=O)OCC)c1C ?
TEAD-YAP inh: 3; MITF primary: 1; FBW7 activator: 0; GPR151 activ: -2

Results for Cc1ccc(-c2ncn(-c3ccc(Nc4ncc5ccc(Br)cc5n4)cc3)n2)cn1 ?
TEAD-YAP inh: 4; MITF primary: -7; FBW7 activator: 0; GPR151 activ: 1

What do the screens show for `OC(CNC1CC1)COCc1ccccc1F` (centres undefined)?
TEAD-YAP inh: 1; MITF primary: 59*; FBW7 activator: 0; GPR151 activ: -1; MITF inh conf: 8; AS interf ctr: -11

Results for COC(=O)CSc1nnc(CSc2nc(C)cc(C)n2)n1C ?
TEAD-YAP inh: -12; MITF primary: 6; FBW7 activator: 0; GPR151 activ: -1

What do the screens show for `O=S(=O)(c1ccc(Cl)cc1)N1CCN(Cc2cccc(F)c2)CC1`?
TEAD-YAP inh: -7; MITF primary: 64*; FBW7 activator: 0; GPR151 activ: -1; MITF inh conf: -2; AS interf ctr: 7

Results for O=C(Cc1ccccc1)NN1C(=O)C2C3C=CC(O3)C2C1=O (centres undefined) ?
TEAD-YAP inh: 2; MITF primary: -3; FBW7 activator: 0; GPR151 activ: 2

What do the screens show for `C1=CC2CC1CC2CN1CCN(Cc2ccc3c(c2)OCO3)CC1` (centres undefined)?
TEAD-YAP inh: -17; MITF primary: 58*; FBW7 activator: 0; GPR151 activ: -1; MITF inh conf: -5; AS interf ctr: -3

What do the screens show for `Cc1cnc(NC(=O)CN2CCC(O)(c3ccccn3)CC2)s1`?
TEAD-YAP inh: 3; MITF primary: -1; FBW7 activator: 0; GPR151 activ: 0

What do the screens show for `CC(C)C[C@H]1NC(=O)[C@@H]2C[C@H](NCc3cccc(Cl)c3)CN2C1=O`?
TEAD-YAP inh: -14; MITF primary: -13; FBW7 activator: 0; GPR151 activ: -1

What do the screens show for `COc1cccc(N2CCN(CC(O)COCC3=CCC4CC3C4(C)C)CC2)c1` (centres undefined)?
TEAD-YAP inh: 6; MITF primary: 73*; FBW7 activator: 0; GPR151 activ: 0; MITF inh conf: 2; AS interf ctr: -1

How did Clc1ccc(CN2CCN(C3CCCCC3)CC2)cc1 do in these assays?
TEAD-YAP inh: -9; MITF primary: 67*; FBW7 activator: 0; GPR151 activ: 0; MITF inh conf: 5; AS interf ctr: 17

What do the screens show for `Cc1ccc(NC(=O)COc2cccc(Cl)c2)cc1[N+](=O)[O-]`?
TEAD-YAP inh: 5; MITF primary: 2; FBW7 activator: 0; GPR151 activ: 0

How did Cc1ccccc1OCCNCC(C)O (centres undefined) do in these assays?
TEAD-YAP inh: 1; MITF primary: 53*; FBW7 activator: 0; GPR151 activ: 0; MITF inh conf: 4; AS interf ctr: 9

What do the screens show for `O=C(/C=C/c1ccco1)Nc1c[nH]c(=O)[nH]c1=O`?
TEAD-YAP inh: -23; MITF primary: 52*; FBW7 activator: 1; GPR151 activ: -1; MITF inh conf: 32*; AS interf DR: >6.5; AS interf ctr: 16

How did CCCSc1nc(N2CCCCC2)c2c(c1C#N)CCCC2 do in these assays?
TEAD-YAP inh: -4; MITF primary: 66*; FBW7 activator: 0; GPR151 activ: 0; MITF inh conf: -7; AS interf ctr: -5

What do the screens show for `O=C(CSc1ccc(-c2ccccn2)nn1)Nc1ccccc1F`?
TEAD-YAP inh: 0; MITF primary: 52*; FBW7 activator: 0; GPR151 activ: -5; MITF inh conf: 56*; AS interf ctr: 88*

What do the screens show for `COCCn1c(C)cc(C2=NNC(=Nc3ccc(C)cc3)SC2)c1C`?
TEAD-YAP inh: -3; MITF primary: -5; FBW7 activator: 0; GPR151 activ: 0

Results for CCN1CCN(CCOc2ccc([N+](=O)[O-])c(C)c2)CC1 ?
TEAD-YAP inh: -14; MITF primary: 65*; FBW7 activator: 0; GPR151 activ: -1; MITF inh conf: 7; AS interf ctr: 7

Results for O=C(c1cccc(F)c1)N1CCN(Cc2ccccc2Cl)CC1 ?
TEAD-YAP inh: 3; MITF primary: 57*; FBW7 activator: 0; GPR151 activ: 1; MITF inh conf: -4; AS interf ctr: -1

Results for COc1cc(CN2CCOCC2)ccc1OCc1ccccc1 ?
TEAD-YAP inh: -14; MITF primary: -5; FBW7 activator: 0; GPR151 activ: 0

How did O=C(CNCC1CCCCC1)Nc1ccc(CN2CCCCC2)cc1 do in these assays?
TEAD-YAP inh: -1; MITF primary: 63*; FBW7 activator: 0; GPR151 activ: 0; MITF inh conf: 10; AS interf ctr: 14

How did NC(=O)c1ccc(-c2cc(NCCN3CCOCC3)nc(N)n2)cc1 do in these assays?
TEAD-YAP inh: -7; MITF primary: 7; FBW7 activator: 0; GPR151 activ: 0

Results for Oc1cccc(C=Nc2ccccc2O)c1 ?
TEAD-YAP inh: -3; MITF primary: -10; FBW7 activator: 0; GPR151 activ: -1

How did O=C(Nc1sc2c(c1C(=O)O)CCC2)c1ccc(Br)cc1 do in these assays?
TEAD-YAP inh: 4; MITF primary: 4; FBW7 activator: 0; GPR151 activ: 1

Results for Cc1ccc(NC(=O)COc2cc(Cl)ccc2Cl)cc1C ?
TEAD-YAP inh: -5; MITF primary: 11; FBW7 activator: 0; GPR151 activ: 0

How did C=CCc1cccc(OC)c1OCCOCCn1ccnc1 do in these assays?
TEAD-YAP inh: -7; MITF primary: 54*; FBW7 activator: 0; GPR151 activ: 0; MITF inh conf: -1; AS interf ctr: 7

What do the screens show for `COc1cccc(CN2CCc3ccccc3C2)c1`?
TEAD-YAP inh: 0; MITF primary: 25; FBW7 activator: 0; GPR151 activ: 1

How did COc1ccc(CNC(=O)C2CC2)cc1 do in these assays?
TEAD-YAP inh: 3; MITF primary: 12; FBW7 activator: 0; GPR151 activ: 1

How did CCOC(=O)CSc1nc2c(sc(=S)n2-c2cc(OC)ccc2OC)c(=O)n1C1CCCCC1 do in these assays?
TEAD-YAP inh: -3; MITF primary: 9; FBW7 activator: 0; GPR151 activ: 0

How did O=C(CN1CCN(Cc2nc(-c3ccco3)cs2)CC1)NCCc1ccccc1 do in these assays?
TEAD-YAP inh: 3; MITF primary: 76*; FBW7 activator: 0; GPR151 activ: -1; MITF inh conf: 14; AS interf ctr: 12

How did COc1ccc(OC)c(N(CC(=O)Nc2ccc(C)cc2)S(=O)(=O)c2ccccc2)c1 do in these assays?
TEAD-YAP inh: -6; MITF primary: 1; FBW7 activator: 0; GPR151 activ: 2

High-throughput results: PubChem BioAssay, The Scripps Research Institute Molecular Screening Center
